Screening data as filed in PubChem.
HIV RNase H inh = HIV-1 RT RNase H inhibitors, primary screen, biochemical, fluorescence; Gag-Pol polyprotein (Human immunodeficiency virus type 1 group M subtype B (isolate …; RT-RNase H RNA/DNA duplex cleavage; inhibition, % at 10 µM; 65,000 tested, 1.9% active; AID 565, 2006; in the data active = inhibition above about 50%
* = called active by the depositor; ! = not confirmed by another sample. The full list was thinned out, with hits kept by preference.

For Cc1nc2cccc(C(=O)NCc3ccccc3)c2o1 the results were HIV RNase H inh -5.6.
For CCOC(=O)C1=C(C)NC(=O)NC1c1ccc2c(c1)OCCO2 (stereo unspecified) the results were HIV RNase H inh -17.2.
`CC(Sc1nnc(N)s1)c1ccccc1Cl` (stereo unspecified) gave HIV RNase H inh -13.4.
Cn1c(=O)[nH]c(=O)c2c1nc(N1CCN(Cc3ccccc3)CC1)n2CCCc1ccccc1 was read as HIV RNase H inh -2.7.
For O=C(CCSc1nc(-c2ccco2)cc(C(F)(F)F)n1)N1CCCc2ccccc21 the results were HIV RNase H inh -13.8.
Screening Cn1c(C(=O)OC(C(=O)NC2CCCCC2)c2ccncc2)cc2sccc21 (stereo unspecified) returned HIV RNase H inh 1.3.
c1coc(-c2nnc3sc(Cc4cccs4)nn23)c1 was read as HIV RNase H inh 50.1*.
`Cc1[nH]n(C(N)=S)c(=O)c1C(c1ccccc1)C(C#N)C#N` (stereo unspecified) gave HIV RNase H inh 51.0*.
Screening Cc1ccc2oc(-c3ccc(NC(=O)c4ccc5c(c4)OCO5)cc3)nc2c1 returned HIV RNase H inh 64.4*.
For O=C(Nc1ccccc1C(=O)N1CCN(c2ccccc2)CC1)c1ccco1 the results were HIV RNase H inh -5.1.
COC(=O)c1sc(=S)n(-c2cc(F)ccc2F)c1N was read as HIV RNase H inh 72.2*.
O=C1N2c3ccccc3CCc3cccc(c32)C1(O)C(F)(F)F (stereo unspecified) was read as HIV RNase H inh -71.8.
CCOc1ccc(S(=O)(=O)NCc2ccc(F)cc2)c2cccnc12 was read as HIV RNase H inh -8.2.
For COC(=O)c1sc(=S)sc1C(=O)OC the results were HIV RNase H inh 52.4*.
Screening C[C@H](CS)C(=O)N1CCC[C@H]1C(=O)O returned HIV RNase H inh 0.6.
Screening CC(C)C(NS(=O)(=O)c1cccs1)C(=O)NCc1ccc2c(c1)OCO2 (stereo unspecified) returned HIV RNase H inh -5.3.
O=c1c2nnn(Cc3ccccc3)c2ncn1-c1ccccc1 was read as HIV RNase H inh 0.9.
Screening CCc1nnc(NCC(=O)N2CCc3ccccc32)s1 returned HIV RNase H inh 55.1*.
CCC(NC(=O)NCCCn1ccnc1)(C(F)(F)F)C(F)(F)F was read as HIV RNase H inh -1.4.
`CCOC(=O)CSc1nc2cc(OCC)ccc2cc1C#N` gave HIV RNase H inh -6.7.
Screening CCS(=O)(=O)N1CCN(S(=O)(=O)c2ccc(F)cc2)CC1 returned HIV RNase H inh -7.7.
For CN(C)c1ccc(NC(=O)Cn2c(=O)n(Cc3ccccc3)c(=O)c3ccccc32)cc1 the results were HIV RNase H inh 43.3.
For Cc1oc(C(=O)O)cc1CSCc1ccoc1C(=O)O the results were HIV RNase H inh 24.0.
CC(=O)N1CCC(N(CCCOC(C)C)C(=O)Nc2ccc(Cl)cc2)CC1 was read as HIV RNase H inh -2.8.
`O=C(c1c(F)c(F)c(F)c(F)c1F)N1CCc2ccccc21` gave HIV RNase H inh 0.3.
Screening O=C(COc1ccc(N2CC(C(=O)O)CC2=O)cc1)Nc1cccc(C(F)(F)F)c1 (stereo unspecified) returned HIV RNase H inh -2.2.
Screening COc1ccc(CC(=O)Nc2nc3ccccc3s2)cc1S(=O)(=O)N1CCOCC1 returned HIV RNase H inh -23.0.
Screening CCc1nnc2sc(-c3ccc(NC(=O)c4ccc5c(c4)OCCO5)cc3)nn12 returned HIV RNase H inh 4.4.
CC1=C(C(=O)OCC(C)C)C(c2ccc(F)cc2)NC(=O)N1 (stereo unspecified) was read as HIV RNase H inh -21.3.
Screening CCc1ccccc1N1C[C@@]23C=C[C@@H](O2)C(C(=O)OCC(C)C)[C@H]3C1=O (stereo partly specified) returned HIV RNase H inh -6.5.
Screening Cc1cc(C)n(C(=O)c2ccc(S(=O)(=O)NCC3CCCO3)cc2)n1 (stereo unspecified) returned HIV RNase H inh -4.5.
For CCOc1cccc(C(=O)Nc2ccccc2N2CCN(C(=O)C(C)C)CC2)c1 the results were HIV RNase H inh -16.2.
Screening COc1ccc(-c2nnc(SCC(=O)NC(=O)NCc3ccco3)o2)cc1 returned HIV RNase H inh 0.4.
`CCCCS(=O)(=O)Nc1ccc(Cc2ccncc2)cc1` gave HIV RNase H inh -58.5.
Screening Cc1nc2sc(C(=O)O)c(N)c2c2c1COC(C)(C)C2 returned HIV RNase H inh 8.7.
`COc1ccccc1-c1nnc(SCC(=O)OC(C)C)o1` gave HIV RNase H inh -12.5.
CCOC(=O)c1ccc(N2CSC3=C(C#N)C(c4cccs4)CC(=O)N3C2)cc1 (stereo unspecified) was read as HIV RNase H inh 35.5.
CN1CCN(c2ccc(Cl)cc2NS(=O)(=O)c2ccccc2Cl)CC1 was read as HIV RNase H inh -4.4.
Screening N#CC1=C2SCN(c3ccccc3)CN2C(=O)CC1c1cccs1 (stereo unspecified) returned HIV RNase H inh -5.3.
`O=C(Nc1ccc2c(c1)OC1(CCCC1)O2)C1CC1` gave HIV RNase H inh -12.2.
CCOc1cc(C(=O)NC(C)c2ccncc2)cc(OCC)c1OCC (stereo unspecified) was read as HIV RNase H inh 3.9.
Screening N#Cc1nc(-c2ccc(OCc3ccccc3)cc2)oc1NCc1cccnc1 returned HIV RNase H inh -12.7.
`CC(C)OC(=O)CSc1nnc(-c2ccncc2)n1N` gave HIV RNase H inh 5.0.
For CCCCOc1ccc(-c2c(C#N)c(N)nc(SCC(N)=O)c2C#N)cc1 the results were HIV RNase H inh 62.7*.
Screening Cc1ccc2c(c1)N(CCCC(=O)NCCCN1CCCC1=O)C(=O)CO2 returned HIV RNase H inh -7.1.
`COc1ccc(OC)c(C(=O)c2coc3ccc(O)cc23)c1` gave HIV RNase H inh -9.2.
`COc1ccccc1C1c2c(oc3ccc(Cl)cc3c2=O)C(=O)N1c1cc(C)on1` (stereo unspecified) gave HIV RNase H inh 51.3*.
CCC(Sc1nc(=O)cc(N)n1-c1ccccc1)C(=O)Nc1ccc(Cl)cn1 (stereo unspecified) was read as HIV RNase H inh -6.4.
`Cc1ccc(N2C(=O)c3oc4ccccc4c(=O)c3C2c2cccc(O)c2)nc1` (stereo unspecified) gave HIV RNase H inh 7.3.
For COC(=O)c1cc(NC2c3ncccc3C(=O)N2Cc2ccccc2)cc(C(=O)OC)c1 (stereo unspecified) the results were HIV RNase H inh -6.5.
For COc1ccc(Cc2nnc(NC(=O)Cc3cccs3)s2)cc1OC the results were HIV RNase H inh 79.8*.
`Cc1ccccc1-c1nn2c(-c3ccccc3)nnc2s1` gave HIV RNase H inh -26.4.
For CCc1ccc(N2CSC3=C(C#N)C(c4cccs4)CC(=O)N3C2)cc1 (stereo unspecified) the results were HIV RNase H inh 54.2*.
`CN(CC(=O)Nc1ccc2c(c1)OCCO2)S(=O)(=O)c1cccc2cccnc12` gave HIV RNase H inh -11.9.
Screening CCOC(=O)C1CCCCN1Cc1ccccc1C(F)(F)F (stereo unspecified) returned HIV RNase H inh -8.4.
Fc1ccc2c(c1)nnn2C1CCN(Cc2ccccc2)CC1 was read as HIV RNase H inh -10.5.
For CCCSc1nnc2nc(C)cc(C)n12 the results were HIV RNase H inh -10.8.
`O=C(NCc1ccccn1)c1cn(CCc2ccccc2)nn1` gave HIV RNase H inh 68.5*.
Screening CCOC(=O)NC1(Nc2ccc(Cl)cn2)Oc2ccccc2O1 returned HIV RNase H inh 57.3*.
